The values below come from paper PMC7862700, “An all-to-all approach to the identification of sequence-specific readers for epigenetic DNA modifications on cytosine”.

Holding throughout (experiment): DAPPL (digital affinity profiling via proximity ligation, sequencing); 10 mM Tris-HCl pH 7.5, 50 mM NaCl, 1 mM DTT, 4% glycerol, room temperature, 30 min; GST-TFs on glutathione beads, 16-mer random dsDNA library, 0.1% formaldehyde crosslink after washing; high values mean tight binding
Common to all, as to details: protein: recombinant; tags: N-terminal GST; dsDNA, one strand shown

In one assay the target is T1, ELK1 (Homo sapiens, UniProt P19419 1-428).
T1 sequence: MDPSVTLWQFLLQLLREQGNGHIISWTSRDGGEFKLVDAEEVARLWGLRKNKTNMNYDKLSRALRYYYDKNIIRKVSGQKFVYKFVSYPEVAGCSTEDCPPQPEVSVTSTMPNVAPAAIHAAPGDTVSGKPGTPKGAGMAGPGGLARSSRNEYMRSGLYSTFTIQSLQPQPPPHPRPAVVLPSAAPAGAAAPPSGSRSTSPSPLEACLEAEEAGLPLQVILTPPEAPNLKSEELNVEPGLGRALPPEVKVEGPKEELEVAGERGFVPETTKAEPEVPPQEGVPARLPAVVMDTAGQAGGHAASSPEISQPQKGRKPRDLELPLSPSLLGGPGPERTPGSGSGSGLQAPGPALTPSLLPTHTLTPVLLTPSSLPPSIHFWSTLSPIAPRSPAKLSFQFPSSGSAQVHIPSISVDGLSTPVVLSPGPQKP
Put shortly:
(§1)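 Sequencing on an Illumina NextSeq500 followed washing, crosslinking with 0.1% formaldehyde, proximity ligation (BsaI/T4 ligase, 1 h, 37 °C) and PCR amplification of pools that had been incubated for 30 min at room temperature with 200 nmole of a random double-stranded 16-mer DNA library in Tris/NaCl/DTT/glycerol buffer. Each pool held DNA-barcoded human transcription factors, expressed in yeast as GST fusions and captured on glutathione beads, plus a tag-only sample. Binding signal is a hexamer's read frequency for a factor divided by its frequency in the tag-only sample.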

For the next assay, the target named is T2, GABPA (Homo sapiens, UniProt Q06546 1-454).
T2 sequence: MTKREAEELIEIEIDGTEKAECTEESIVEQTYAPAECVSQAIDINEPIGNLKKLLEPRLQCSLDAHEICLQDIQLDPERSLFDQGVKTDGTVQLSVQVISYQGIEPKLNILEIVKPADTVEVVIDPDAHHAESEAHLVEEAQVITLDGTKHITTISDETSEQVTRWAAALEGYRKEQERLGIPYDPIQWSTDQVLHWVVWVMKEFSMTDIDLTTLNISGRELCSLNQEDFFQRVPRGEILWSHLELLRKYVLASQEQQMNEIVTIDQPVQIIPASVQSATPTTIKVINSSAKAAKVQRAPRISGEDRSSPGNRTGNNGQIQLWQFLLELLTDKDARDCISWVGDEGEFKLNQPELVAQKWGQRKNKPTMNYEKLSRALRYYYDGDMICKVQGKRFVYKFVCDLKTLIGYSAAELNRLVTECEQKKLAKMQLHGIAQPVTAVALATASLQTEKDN
The method in brief:
as §1

A further assay concerns the target T3, ERG (Homo sapiens, UniProt P11308 1-479).
T3 sequence: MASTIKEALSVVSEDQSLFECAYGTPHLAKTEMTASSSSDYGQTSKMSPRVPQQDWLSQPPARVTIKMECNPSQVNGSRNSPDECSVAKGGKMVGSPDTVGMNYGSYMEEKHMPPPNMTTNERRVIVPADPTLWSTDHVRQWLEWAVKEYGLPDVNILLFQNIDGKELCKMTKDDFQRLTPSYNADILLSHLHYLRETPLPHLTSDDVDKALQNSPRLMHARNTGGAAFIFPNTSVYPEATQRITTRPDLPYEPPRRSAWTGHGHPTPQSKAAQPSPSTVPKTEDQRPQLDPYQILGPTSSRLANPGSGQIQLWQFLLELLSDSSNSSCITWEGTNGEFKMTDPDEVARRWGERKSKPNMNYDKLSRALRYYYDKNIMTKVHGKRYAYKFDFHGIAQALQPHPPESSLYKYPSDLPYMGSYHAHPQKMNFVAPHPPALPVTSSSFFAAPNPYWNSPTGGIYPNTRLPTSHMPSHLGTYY
The method in brief:
as §1

For a further assay, the target named is ELF1 (Homo sapiens, UniProt P32519 1-619). The method in brief:
as §1

A further assay deals with T4, EHF (Homo sapiens, UniProt Q9NZC4 1-300).
T4 sequence: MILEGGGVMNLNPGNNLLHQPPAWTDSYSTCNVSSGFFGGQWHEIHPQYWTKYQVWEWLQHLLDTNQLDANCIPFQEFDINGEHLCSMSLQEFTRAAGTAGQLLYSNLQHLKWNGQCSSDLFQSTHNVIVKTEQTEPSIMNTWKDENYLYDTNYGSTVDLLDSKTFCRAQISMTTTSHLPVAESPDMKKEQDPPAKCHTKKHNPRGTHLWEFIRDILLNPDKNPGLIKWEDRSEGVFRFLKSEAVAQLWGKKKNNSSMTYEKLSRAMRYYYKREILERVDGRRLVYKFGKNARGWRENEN
Put shortly:
as §1

A further assay addresses SPIB (Homo sapiens, UniProt Q01892 1-262). The method in brief: as §1
In a further assay the target is ETV5 (Homo sapiens, UniProt P41161 1-510). Put shortly:
as §1

A further assay concerns the target T5, SPIC (Homo sapiens, UniProt Q8N5J4 1-248).
T5 sequence: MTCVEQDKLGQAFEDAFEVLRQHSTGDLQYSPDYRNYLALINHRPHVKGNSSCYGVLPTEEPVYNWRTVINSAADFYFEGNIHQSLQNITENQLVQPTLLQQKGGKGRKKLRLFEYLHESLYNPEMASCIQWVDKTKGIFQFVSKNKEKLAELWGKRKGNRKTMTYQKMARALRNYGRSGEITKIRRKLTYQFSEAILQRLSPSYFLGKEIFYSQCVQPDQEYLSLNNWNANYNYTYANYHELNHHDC
The method in brief: as §1

The target of a further assay is ELF4 (Homo sapiens, UniProt Q99607 1-663). The method in brief: as §1
For a further assay, the target named is T6, ELK4 (Homo sapiens, UniProt P28324-2 1-405).
T6 sequence: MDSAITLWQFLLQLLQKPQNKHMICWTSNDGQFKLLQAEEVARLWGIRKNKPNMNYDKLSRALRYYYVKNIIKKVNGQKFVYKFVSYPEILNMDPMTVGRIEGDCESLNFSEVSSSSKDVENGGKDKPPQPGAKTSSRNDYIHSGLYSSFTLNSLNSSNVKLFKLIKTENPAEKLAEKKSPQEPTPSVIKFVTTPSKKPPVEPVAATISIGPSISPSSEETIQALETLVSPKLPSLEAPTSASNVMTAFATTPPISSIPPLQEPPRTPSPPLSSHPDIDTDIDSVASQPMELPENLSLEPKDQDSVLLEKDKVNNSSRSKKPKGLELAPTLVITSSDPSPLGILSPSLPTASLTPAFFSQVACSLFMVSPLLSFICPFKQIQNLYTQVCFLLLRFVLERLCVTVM
The method in brief:
as §1

For a further assay, the target named is T7, ELF3 (Homo sapiens, UniProt P78545 1-371).
T7 sequence: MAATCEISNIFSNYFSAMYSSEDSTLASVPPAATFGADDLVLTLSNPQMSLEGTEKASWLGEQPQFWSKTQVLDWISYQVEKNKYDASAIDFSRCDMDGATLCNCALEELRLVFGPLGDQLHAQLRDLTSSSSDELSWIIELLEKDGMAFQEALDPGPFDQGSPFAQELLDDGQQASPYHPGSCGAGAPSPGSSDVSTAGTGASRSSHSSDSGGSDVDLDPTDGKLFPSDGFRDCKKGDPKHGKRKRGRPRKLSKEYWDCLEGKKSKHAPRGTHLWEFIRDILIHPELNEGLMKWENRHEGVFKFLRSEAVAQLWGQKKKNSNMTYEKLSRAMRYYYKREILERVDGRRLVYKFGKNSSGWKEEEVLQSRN
The method in brief: as §1

The next assay addresses ETV1 (Homo sapiens, UniProt P50549 1-477). The method in brief: as §1
The next assay concerns the target T8, ETV3L (Homo sapiens, UniProt Q6ZN32 1-361).
T8 sequence: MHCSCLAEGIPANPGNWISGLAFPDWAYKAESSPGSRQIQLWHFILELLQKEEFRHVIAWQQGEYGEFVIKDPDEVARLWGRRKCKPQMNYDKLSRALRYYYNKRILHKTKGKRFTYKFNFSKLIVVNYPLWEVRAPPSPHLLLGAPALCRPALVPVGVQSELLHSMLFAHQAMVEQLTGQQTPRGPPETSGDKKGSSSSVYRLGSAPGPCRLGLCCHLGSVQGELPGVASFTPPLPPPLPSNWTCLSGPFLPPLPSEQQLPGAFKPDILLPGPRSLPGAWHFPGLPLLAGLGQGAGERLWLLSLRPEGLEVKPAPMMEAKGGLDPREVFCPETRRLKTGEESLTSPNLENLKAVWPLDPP
Put shortly:
as §1

The next assay concerns the target T9, ETS2 (Homo sapiens, UniProt P15036 1-469).
T9 sequence: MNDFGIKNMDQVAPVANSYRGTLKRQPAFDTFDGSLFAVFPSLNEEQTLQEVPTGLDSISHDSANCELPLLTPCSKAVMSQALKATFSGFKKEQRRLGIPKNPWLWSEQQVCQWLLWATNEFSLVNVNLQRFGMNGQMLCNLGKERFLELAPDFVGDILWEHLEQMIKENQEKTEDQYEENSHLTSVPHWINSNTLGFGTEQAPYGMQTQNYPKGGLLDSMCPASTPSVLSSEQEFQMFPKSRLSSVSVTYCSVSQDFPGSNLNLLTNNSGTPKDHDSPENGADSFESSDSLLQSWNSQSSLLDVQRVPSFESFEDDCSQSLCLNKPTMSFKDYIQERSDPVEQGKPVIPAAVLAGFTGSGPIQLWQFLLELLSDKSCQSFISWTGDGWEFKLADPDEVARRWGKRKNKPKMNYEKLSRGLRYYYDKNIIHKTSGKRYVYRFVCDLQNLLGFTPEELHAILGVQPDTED
The method in brief: as §1

The target of the next assay is T10, SPDEF (Homo sapiens, UniProt O95238 1-335).
T10 sequence: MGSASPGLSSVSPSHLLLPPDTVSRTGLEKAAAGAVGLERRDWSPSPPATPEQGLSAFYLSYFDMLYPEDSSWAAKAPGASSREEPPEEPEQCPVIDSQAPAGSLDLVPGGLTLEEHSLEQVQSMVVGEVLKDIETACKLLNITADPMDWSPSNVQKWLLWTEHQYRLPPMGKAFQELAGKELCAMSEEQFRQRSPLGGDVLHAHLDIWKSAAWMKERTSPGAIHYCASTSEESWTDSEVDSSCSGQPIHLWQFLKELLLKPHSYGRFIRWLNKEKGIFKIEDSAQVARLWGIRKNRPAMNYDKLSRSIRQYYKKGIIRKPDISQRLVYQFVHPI
The method in brief: as §1

Another assay deals with T11, ETV7 (Homo sapiens, UniProt Q9Y603 1-341).
T11 sequence: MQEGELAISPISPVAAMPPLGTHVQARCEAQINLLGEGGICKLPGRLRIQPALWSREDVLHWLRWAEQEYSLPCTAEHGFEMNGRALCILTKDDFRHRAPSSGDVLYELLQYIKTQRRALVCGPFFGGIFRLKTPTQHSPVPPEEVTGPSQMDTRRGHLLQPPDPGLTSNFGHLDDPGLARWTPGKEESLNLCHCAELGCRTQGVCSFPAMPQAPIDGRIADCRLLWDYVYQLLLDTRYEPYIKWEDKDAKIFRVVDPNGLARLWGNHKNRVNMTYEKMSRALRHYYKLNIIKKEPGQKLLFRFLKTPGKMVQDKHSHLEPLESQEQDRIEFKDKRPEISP
The method in brief: as §1

In another assay the target is ETV6 (Homo sapiens, UniProt P41212 1-452). The method in brief:
as §1

Sequence of ETV6 (P41212 whole entry): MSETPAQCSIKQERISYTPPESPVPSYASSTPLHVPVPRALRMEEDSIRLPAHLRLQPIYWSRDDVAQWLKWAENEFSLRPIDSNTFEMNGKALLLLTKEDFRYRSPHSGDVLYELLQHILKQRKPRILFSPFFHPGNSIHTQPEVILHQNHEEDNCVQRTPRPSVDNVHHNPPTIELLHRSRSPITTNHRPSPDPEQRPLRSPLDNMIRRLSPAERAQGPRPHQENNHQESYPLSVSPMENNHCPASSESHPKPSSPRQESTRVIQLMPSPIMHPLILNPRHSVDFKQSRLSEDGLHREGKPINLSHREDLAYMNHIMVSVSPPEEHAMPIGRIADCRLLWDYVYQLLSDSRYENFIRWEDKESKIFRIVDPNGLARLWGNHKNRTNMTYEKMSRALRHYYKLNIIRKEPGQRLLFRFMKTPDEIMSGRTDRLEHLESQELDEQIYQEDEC
Sequence of ETV1 (P50549 whole entry): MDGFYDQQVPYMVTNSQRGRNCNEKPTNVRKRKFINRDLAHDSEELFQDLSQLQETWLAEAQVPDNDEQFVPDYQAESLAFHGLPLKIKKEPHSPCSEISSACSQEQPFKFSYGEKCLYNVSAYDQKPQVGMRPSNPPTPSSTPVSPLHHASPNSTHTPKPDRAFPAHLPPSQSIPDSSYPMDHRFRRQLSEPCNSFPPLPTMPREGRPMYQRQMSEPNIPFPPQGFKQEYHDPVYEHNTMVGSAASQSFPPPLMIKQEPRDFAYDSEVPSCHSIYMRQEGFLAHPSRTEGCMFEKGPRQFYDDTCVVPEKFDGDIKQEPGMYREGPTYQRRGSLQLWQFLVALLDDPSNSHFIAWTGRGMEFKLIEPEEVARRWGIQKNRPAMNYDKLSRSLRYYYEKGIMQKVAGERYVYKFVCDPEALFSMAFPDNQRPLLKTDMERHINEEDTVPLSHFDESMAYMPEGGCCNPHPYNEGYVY
Sequence of ETV5 (P41161 whole entry): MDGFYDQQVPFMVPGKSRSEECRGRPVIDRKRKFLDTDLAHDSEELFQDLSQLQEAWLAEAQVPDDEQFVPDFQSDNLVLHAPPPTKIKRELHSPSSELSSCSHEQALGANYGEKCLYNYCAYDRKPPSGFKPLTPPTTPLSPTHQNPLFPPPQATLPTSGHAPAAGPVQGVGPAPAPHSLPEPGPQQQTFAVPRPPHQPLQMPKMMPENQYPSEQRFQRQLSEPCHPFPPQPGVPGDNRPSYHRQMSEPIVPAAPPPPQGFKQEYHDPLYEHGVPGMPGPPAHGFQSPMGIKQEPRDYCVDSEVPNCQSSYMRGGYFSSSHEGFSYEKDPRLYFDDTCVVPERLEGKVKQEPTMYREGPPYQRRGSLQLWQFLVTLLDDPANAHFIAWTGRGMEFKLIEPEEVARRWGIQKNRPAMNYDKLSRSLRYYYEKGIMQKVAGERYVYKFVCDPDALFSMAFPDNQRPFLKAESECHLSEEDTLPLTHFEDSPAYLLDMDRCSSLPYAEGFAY
Sequence of SPIB (Q01892 whole entry): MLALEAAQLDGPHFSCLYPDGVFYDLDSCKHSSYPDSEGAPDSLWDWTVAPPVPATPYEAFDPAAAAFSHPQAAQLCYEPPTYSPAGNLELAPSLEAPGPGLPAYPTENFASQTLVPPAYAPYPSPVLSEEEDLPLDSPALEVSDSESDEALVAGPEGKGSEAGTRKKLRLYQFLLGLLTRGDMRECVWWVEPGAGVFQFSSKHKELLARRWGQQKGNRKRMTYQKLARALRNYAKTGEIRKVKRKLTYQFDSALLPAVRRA
Sequence of ELF4 (Q99607 whole entry): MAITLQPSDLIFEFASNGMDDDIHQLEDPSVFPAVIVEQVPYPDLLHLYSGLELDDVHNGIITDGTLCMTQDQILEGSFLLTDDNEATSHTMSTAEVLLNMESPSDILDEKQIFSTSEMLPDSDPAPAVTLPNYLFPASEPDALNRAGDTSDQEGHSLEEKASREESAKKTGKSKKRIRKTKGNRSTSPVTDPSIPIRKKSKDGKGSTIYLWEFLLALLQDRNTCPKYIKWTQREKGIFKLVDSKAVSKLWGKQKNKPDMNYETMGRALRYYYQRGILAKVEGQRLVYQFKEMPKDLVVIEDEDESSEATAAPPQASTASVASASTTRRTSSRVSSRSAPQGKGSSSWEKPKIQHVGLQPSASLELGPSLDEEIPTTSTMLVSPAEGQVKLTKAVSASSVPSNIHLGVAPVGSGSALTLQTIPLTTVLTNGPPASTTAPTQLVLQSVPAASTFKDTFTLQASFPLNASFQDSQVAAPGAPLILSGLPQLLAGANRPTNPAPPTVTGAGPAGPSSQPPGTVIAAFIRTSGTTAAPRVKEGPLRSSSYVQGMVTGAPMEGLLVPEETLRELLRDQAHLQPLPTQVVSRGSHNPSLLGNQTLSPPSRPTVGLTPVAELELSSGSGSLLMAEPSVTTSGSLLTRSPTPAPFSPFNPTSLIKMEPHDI
Sequence of ELF1 (P32519 whole entry): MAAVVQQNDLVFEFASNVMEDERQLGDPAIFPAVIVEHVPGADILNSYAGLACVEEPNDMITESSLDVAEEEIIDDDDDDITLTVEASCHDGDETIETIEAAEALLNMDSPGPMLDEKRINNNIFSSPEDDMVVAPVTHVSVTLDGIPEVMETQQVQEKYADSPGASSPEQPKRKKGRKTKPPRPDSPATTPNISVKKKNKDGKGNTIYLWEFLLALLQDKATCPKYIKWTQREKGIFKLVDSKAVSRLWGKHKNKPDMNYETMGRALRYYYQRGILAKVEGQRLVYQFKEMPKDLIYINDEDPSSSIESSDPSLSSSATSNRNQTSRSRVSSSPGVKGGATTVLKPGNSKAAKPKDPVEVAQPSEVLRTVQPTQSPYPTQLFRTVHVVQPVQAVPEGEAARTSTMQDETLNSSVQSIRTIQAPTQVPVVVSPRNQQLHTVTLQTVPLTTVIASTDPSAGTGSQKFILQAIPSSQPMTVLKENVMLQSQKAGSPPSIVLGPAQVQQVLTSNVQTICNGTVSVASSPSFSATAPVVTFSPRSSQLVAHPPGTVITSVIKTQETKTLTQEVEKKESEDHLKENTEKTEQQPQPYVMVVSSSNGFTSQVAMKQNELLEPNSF

Regarding GCAGCT, the binding signal was 1.04 fold enrichment (6-mer frequency, TF over GST control) in the assay with ELK1; 1.07 fold enrichment (6-mer frequency, TF over GST control) in the assay with GABPA; 1.02 fold enrichment (6-mer frequency, TF over GST control) with ERG; 1.06 fold enrichment (6-mer frequency, TF over GST control) with ELF1; 1.03 fold enrichment (6-mer frequency, TF over GST control) with EHF; 1.01 fold enrichment (6-mer frequency, TF over GST control) with SPIB. Besides, the binding signal is 1.08 fold enrichment (6-mer frequency, TF over GST control) in the assay with ETV5; 1.14 fold enrichment (6-mer frequency, TF over GST control) with SPIC; 1.06 fold enrichment (6-mer frequency, TF over GST control) with ELF4; 1.08 fold enrichment (6-mer frequency, TF over GST control) in the assay with ELK4; 1.07 fold enrichment (6-mer frequency, TF over GST control) with ELF3; 1.13 fold enrichment (6-mer frequency, TF over GST control) with ETV1. Besides, the binding signal is 1.08 fold enrichment (6-mer frequency, TF over GST control) in the assay with ETV3L; 1.08 fold enrichment (6-mer frequency, TF over GST control) with ETS2; 1.06 fold enrichment (6-mer frequency, TF over GST control) in the assay with SPDEF; 1.11 fold enrichment (6-mer frequency, TF over GST control) with ETV7; 1.06 fold enrichment (6-mer frequency, TF over GST control) with ETV6.
